Sampled rows, rich in hits. Any-hit rate of the full collection: about 6.2%.
RORgamma inh: inhibitors of mouse ROR gamma transcriptional activity | 310,000 compounds, 5.4% hits | Drosophila S2 Gal4-RORgamma UAS-luciferase reporter, 20 h | Potency, µM (titrated, usually from 53.6 µM), for inactives: top-dose activity change, negative = inhibition, hits mostly inhibitors | AID 2551; also: nearly all actives have a fitted effect of over 60% in size
Target sequence (P51450 whole entry, looked up, the tested form may be a part): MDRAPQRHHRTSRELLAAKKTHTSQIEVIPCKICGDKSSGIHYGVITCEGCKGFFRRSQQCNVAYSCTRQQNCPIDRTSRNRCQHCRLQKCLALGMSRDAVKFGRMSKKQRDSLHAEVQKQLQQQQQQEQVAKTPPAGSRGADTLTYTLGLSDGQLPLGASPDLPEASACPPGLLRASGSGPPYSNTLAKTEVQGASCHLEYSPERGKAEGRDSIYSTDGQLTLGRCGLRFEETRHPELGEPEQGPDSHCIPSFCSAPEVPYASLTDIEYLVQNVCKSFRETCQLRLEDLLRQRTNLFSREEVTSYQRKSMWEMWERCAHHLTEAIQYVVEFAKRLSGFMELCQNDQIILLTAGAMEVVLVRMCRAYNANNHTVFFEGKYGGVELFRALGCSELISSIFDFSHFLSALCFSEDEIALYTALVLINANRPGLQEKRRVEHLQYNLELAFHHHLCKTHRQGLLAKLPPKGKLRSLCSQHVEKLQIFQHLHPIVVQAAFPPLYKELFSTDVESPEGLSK
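Using a luciferase readout, inhibitors were identified by reduced reporter activity in Drosophila cells coexpressing a copper-inducible Gal4–ROR gamma fusion and UAS-driven Photinus luciferase, incubated 20 hr after 700 uM copper sulfate.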
Luc counter: blocks Kinase-Glo luciferase, a counter-screen artifact; Kinase-Glo luciferase, ATP luminescence, 8 min; Potency, µM (series often up to 38.3 µM), inactives show at the top dose activity change, negative = inhibition, most hits filed as inhibitors; 200,000 compounds, 0.28% hits; AID 1379; also: nearly all actives have a fitted effect of over 60% in size
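Recombinant Kinase-Glo luciferase, 10 uM ATP (linear range), luciferin; imidazole pH 7.2 / KCl / MgCl2 / Tween / BSA buffer; 8 min RT; luminescence.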
Gal4-VP16 FLuc: inhibits Gal4-VP16 luciferase reporter, ROR gamma counter-screen | Drosophila S2 Gal4-VP16 UAS-luciferase, luminescence, 20 h | 310,000 compounds, 3.5% hits | Potency, µM (top dose mostly 53.6 µM), for inactives: at the top dose activity, negative = inhibition, hits mostly inhibitors;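 also: Gal4-VP16 expression switched on by copper sulfate through the metallothionein promoter; nearly all actives have a fitted effect of over 50% in size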
* marks the source's active call; other numbers are inactive results; ? = inconclusive; / = no result given; [ ] = remark or other dose. Calls follow the shape of the dose curve; as a rule, active = well fitted curve in the direction sought with a large enough effect; inconclusive = small, poorly fitted or top-dose-only effect, or another doubt; inactive = no such curve, though single readings can be large; an effect the other way counts as inactive or inconclusive. % is scaled to controls: 0 for no effect and ±100 for the full control effect; potency is read from the fitted curve at half-maximal effect.

SMILES	RORgamma inh	Luc counter	Gal4-VP16 FLuc
O=C(O)[C@@H]1[C@@H](C(=O)NCc2cccnc2)[C@@H]2C=C[C@@H]1O2	/	0%[7.66 µM]	/
CCSC1=N/C(=C\c2ccc(OC)cc2)C(=O)N1	-3%	-1%	-9%
COc1ccc(OC)c2c(C)cc(N3CCCCCC3)nc12	25%	/	4%
CC(C)C(C)NC(=O)CSc1nc2scc(-c3ccco3)c2c(=O)n1-c1ccccc1 (stereo not drawn)	?	-5%	14µM*
NCC(=O)N[C@@H](CCCN=C(N)N)C(=O)NCC(=O)N[C@@H](CCC(=O)O)C(=O)N[C@@H](CO)C(=O)O	-3%	/	-9%
COc1cccc(CC(NC(C)=O)C(=O)NC2CCN(C(=O)C3CC3)CC2)c1OC (stereo not drawn)	-4%	2%	-10%
CC(=O)Nc1cc2ccccc2oc1=O	23%	8%	-11%
Cc1ccc(NC(=S)NN2CCOCC2)c(C)c1	11µM*	1%	?
Cc1cccc(NS(=O)(=O)c2cc(C(=O)O)ccc2Cl)c1	/	2%	/
COc1ccc(N(CC(=O)Nc2ccccc2C(=O)N2CCCC2)S(C)(=O)=O)cc1	1%	/	-14%
Cn1nc(-c2ccc(Cl)cc2)c2cc(C(=O)NC3CC3)sc21	?	-4%	13µM*
C#CCCCO/N=C1/C[C@@H](O)[C@@H](O)[C@@H]2[C@@H]3C(=O)N(CC)C(=O)[C@H]3CC[C@H]12	5%[10 µM]	/	-7%[10 µM]
CC(C)C[C@@H](CC(=O)N[C@@H](CCC(=O)O)CC(=O)O)NC(=O)[C@@H]1CCCC[C@H]1NC(=O)C[C@H](CCCN)NC(=O)C[C@H](CO)NC(=O)[C@@H]1CCCC[C@H]1N	-25%	1%	9%
COc1ccc(CNC(=O)C2CCN(C(=O)c3csc(Nc4ccc(C)cc4)n3)CC2)cc1	41%	/	9%
COc1ccc(OCC(=O)NC(=S)Nc2ccc(N3CCOCC3)c(Cl)c2)cc1	-83%	-3%	-3%
C=CCNC(=O)CN1CCC(NC(=O)c2ccco2)CC1	11%	2%	-2%
CN1CCN(C(=S)Nc2ccc(Cl)cc2)CC1	0%	2%	5%
CCC(=O)OCn1nnc2ccccc2c1=O	0%	-3%	-10%
NC(=O)C1(N2CCCCC2)CCN(C(=S)NC2CCCC2)CC1	2%	-3%	-4%
COc1cccc(Cn2c(=O)c(-c3cccs3)nc3cncnc32)c1	-23%	/	5%
COc1cc(NC(=S)NCc2cccnc2)c(OC)cc1Cl	-11%	-2%	-6%
S=c1[nH]nc(-c2cc(-c3ccccc3)n[nH]2)n1/N=C/c1ccc(Cl)c(Cl)c1	10µM*	/	7.9µM*
CCOC(=O)c1c(NC(=O)Nc2ccc(F)cc2)sc2c1CCN(C)C2	4%	/	-7%
N#C/C(=C\c1ccccc1)C(=O)N(c1ccccn1)C1CCCCC1	2.8µM*	1%	?
Oc1c(Br)cc(Br)cc1CNc1ccc(F)cc1	-45%	-1%	1%
SMILES	RORgamma inh	Luc counter	Gal4-VP16 FLuc
O=C(N/N=C/c1cn(Cc2cccc(F)c2)c2ccccc12)c1cc(O)cc(O)c1	-4%	/	-6%
CCn1c(C(C)NC(=O)c2cccs2)n[nH]c1=S (stereo not drawn)	-38%	-2%	-1%
Cc1sc2nc(C(C)C)nc(SCC(=O)NCc3ccco3)c2c1C	5µM*	-2%	?
Cc1cc(C(=O)N2CCN(c3ccccc3)CC2)c(C)o1	22%	-2%	3%
CC(=O)Nc1ccc(NC2CCCCC2NS(=O)(=O)c2ccccc2)cc1 (stereo not drawn)	17%	/	0%
COCc1nnc(NC(=O)c2ccc(S(=O)(=O)N3CCCCCC3)cc2)o1	2.2µM*	0%	0.28µM*
COc1ccc(-c2cn3ccc4ccccc4c3n2)cc1	?	-23%	-29%
CCOC(=O)c1ccc(C(=O)OCC)c(NC(=S)Nc2ccc([N+](=O)[O-])cc2OC)c1	2.2µM*	-4%	2.8µM*
N#Cc1nc(-c2cccs2)oc1NCc1ccccc1Cl	12%	-4%	?
COc1cccc(C(C)NC(=O)Nc2cccc(C(F)(F)F)c2)c1 (stereo not drawn)	?	-2%	35µM*
O=C(/C=C/c1ccc(O)cc1)c1ccccc1O	?	4.5µM*	-2%
COc1ccc(N=Nc2ccc(O)c3ncccc23)cc1	0.13µM*	/	?
COc1cc(NC(=S)N2CCc3ccccc3C2)cc(OC)c1	14µM*	1%	?
O=C(O)c1cc2c(N3CCC(Cc4ccccc4)CC3)ncnc2s1	1%	0%	14%
CCOc1ccccc1C(=O)N1CCCCC1C (stereo not drawn)	9%	1%	-2%
Cc1csc(NC(=O)c2ccc(C)c([N+](=O)[O-])c2)n1	?	-28%	14µM*
O=C(Nc1cccc(F)c1)N1CC2(CCN(S(=O)(=O)c3ccccc3)CC2)C1	21%	4%	0%
COc1ccc(N(Cc2cc3ccc(C)cc3[nH]c2=O)C(C)=O)cc1	-2%	-1%	1%
N/C(=N\OC(=O)CCC1CCCC1)c1cccnc1	23%	-3%	-3%
COc1cc(OC)cc(C(=O)NC(=S)Nc2nnn(C)n2)c1	?	/	25µM*
COc1ccc(/C=C2/SC(=S)N(CCCC(=O)Nc3cccc(O)c3)C2=O)cc1	0.32µM*	/	2.5µM*
COc1cc(NS(=O)(=O)c2ccc(N/C=C(\C#N)c3nc4cc(Cl)ccc4o3)cc2)nc(OC)n1	?	-2%	-3%
COC(CNC(=O)c1cccc(-n2c(=S)[nH]c3cc(Cl)ccc3c2=O)c1)OC	-33%	0%	6%
COc1ccc(NC(=O)CC(C)CC(=O)NCc2ccccc2)c(OC)c1 (stereo not drawn)	-13%	/	1%
Oc1ccc(Cl)cc1C1=NNC(c2cccs2)C1 (stereo not drawn)	5µM*	/	?
SMILES	RORgamma inh	Luc counter	Gal4-VP16 FLuc
S=c1nc(C2COc3ccccc3O2)[nH][nH]1 (stereo not drawn)	13µM*	-2%	17%
Cc1[nH]n(C(N)=S)c(=O)c1C(c1ccccc1)C(C#N)C#N (stereo not drawn)	10µM*	1%	10µM*
O=C1CSC(=S)N1/N=C/c1ccc2c(c1)OCCO2	-45%	/	-5%
O=C(Cc1ccc(Cl)cc1)Nc1ccc(Cl)cn1	8%	/	-11%
O=C(CSc1nc2c(c(=O)n1-c1ccccc1)SCC2)NCC1CCCO1 (stereo not drawn)	2%	/	-1%
CCCCCCC(=O)N1CCC(c2nc3c(nnn3Cc3ccccc3Cl)c(=O)[nH]2)CC1	7.1µM*	1%	16µM*
COc1ccc(/C=N/Nc2nc(Nc3ccccc3)nc(N3CCCC3)n2)cc1[N+](=O)[O-]	13µM*	-1%	-30%
Cc1cc(C)c(C)c(S(=O)(=O)N2CCC(C(=O)Nc3ccncc3)CC2)c1C	-17%	/	?
O=C1CCCC/C1=C/NCc1ccccc1	-1%	-3%	3%
COc1ccc(C)cc1NCC(=O)Nc1ccc(C(C)(C)C)cc1	?	/	2%
COc1cccc(/C=N/NC(=O)c2ccc(=O)n(C)c2)c1O	0.63µM*	-3%	3.2µM*
CCOc1ccc(C(C)=O)cc1N1C(=O)C2C3C=CC(O3)C2C1=O (stereo not drawn)	6.3µM*	-5%	6.3µM*
